Compound activity as filed in PubChem BioAssay.
Exocytosis inh: blocks lytic granule exocytosis | TALL-104 LAMP-1 surface exposure, flow cytometry; cells stimulated with thapsigargin and PMA | inhibition, % at 10 µM | 0.66% of 360,000 active | AID 651702;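 active = inhibition above about 55%, limit read from the data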
MIN6 prolif: MIN6 beta-cell proliferation induction. MIN6 cells proliferation, ATPlite luminescence, 48 h; cells starved in 0.2% serum; 100% = growth in 10% serum. proliferation, % at 10 µM. 0.29% of 330,000 active. AID 2380;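 active = compounds whose signal lies at least 3.5 SD above the mean of all wells on their plate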;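 also: 0% = DMSO-treated cells in low-serum medium and 100% = 10% serum control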
PfM18AAP inh: PfM18AAP enzyme inhibition; inhibition, % at 7.35 µM; recombinant PfM18AAP, H-Glu-NHMec fluorogenic cleavage; AID 1822; 1.2% of 290,000 active;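 active = inhibition above the campaign mean inhibition over all tested compounds plus 3 SD, cut at about 28% in these data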;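 also: 0% = plate median of test compound wells and 100% = 2 mM ZnCl2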
ALR inh: inhibitors of human sulfhydryl oxidase ALR | P55789 | AID 485317 | purified ALR, DTT oxidation, H2O2 HRP-luminol luminescence | inhibition, % (no concentration beside the values) | 3.8% of 290,000 active;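 active = mean replicate inhibition above about 79%, with every replicate also reaching it, limit read from the data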
Target sequence (P55789 whole entry, looked up): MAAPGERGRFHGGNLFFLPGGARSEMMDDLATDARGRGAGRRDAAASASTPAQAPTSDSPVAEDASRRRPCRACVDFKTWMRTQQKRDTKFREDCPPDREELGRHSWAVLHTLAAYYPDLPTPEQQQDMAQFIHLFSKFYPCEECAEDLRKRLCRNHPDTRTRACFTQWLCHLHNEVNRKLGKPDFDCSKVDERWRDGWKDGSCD
SMARCA2 activ: increases SMARCA2 function in MMTV reporter cells; MG213 cells, MMTV-luciferase reporter, dexamethasone, overnight; activation, % at 9.1 µM; 1% of 370,000 active; in the data active = activation above about 7.8%;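 also: 0% = vehicle wells and 100% = reference activator wells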
GASC-1 inh: human JMJD2C demethylase inhibition; GST-JMJD2C(1-420) H3K9me3 demethylation, DELFIA europium; inhibition, % at 2.35 µM; 0.069% of 330,000 active; AID 2099;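 active = more than half of a compound's replicate wells show inhibition beyond 50%, single wells judged on their own value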;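 also: signal counts dimethyl H3K9 product captured on neutravidin plate; 0% = median of DMSO wells and 100% = 0.3 times that DMSO median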
* = called active by the depositor; · = not tested or not shown. Only some compounds are listed: those with a hit (about 5.4% of all), similar ones and a draw of the others.

SMILES	Exocytosis inh	MIN6 prolif	PfM18AAP inh	ALR inh	SMARCA2 activ	GASC-1 inh
COc1ccc(C[N+]2=C(N)N[C@@]3(C=C(C)Cn4c(=O)n(-c5ccccc5)c(=O)n43)C2)c(OC)c1	·	·	·	·	2	·
COCCN(C(=O)CCC(=O)Nc1cc(C)on1)C(C(=O)NC(C)(C)C)c1ccccc1Cl (configuration not stated)	-4	0	-3	·	7.8*	-6
CCn1c2ccccc2c2nnc(SCCN3CCOCC3)nc21	0	-2	-2	1	0	3
N#CCC[C@@H]1CC[C@]2(CCCN(S(=O)(=O)C3CCCCC3)C2)O1	·	·	·	·	-4	·
C[C@H](O)[C@@H]1C(=O)N2CCc3c([nH]c4c(-c5ccccc5)cccc34)[C@@H]2C[C@@H]1N(C)C(=O)NC1CCCCC1	·	·	·	·	-3	·
O=C(Nc1ccccn1)c1ccc2c(c1)OCO2	3	-4	1	-2	3	-3
COc1cc(CNCc2ccc(C(=O)O)cc2)ccc1OCc1ccc(F)cc1	2	0	-8	-2	-2	-17
COC(=O)c1ccc2nc(-c3ccc(Cl)cc3)c(Cc3ccccc3)n2c1	·	·	·	·	-6	·
CC(C)C[C@H]1COc2cccc(F)c2S(=O)(=O)N1Cc1cn(Cc2ccco2)nn1	·	·	·	·	0	·
Cc1ccccc1C(=O)NNc1ccc(-c2csnn2)cc1	3	-2	30*	·	-2	4
O=C(Nc1ccc(Nc2ccccc2)cc1)c1ccccc1F	12	-2	-12	99*	5	5
COc1ccc(CNC(=O)[C@@H](Cc2ccccc2)NC(=O)[C@H]2O[C@@H](n3cnc4c(=O)[nH]c(N)nc43)[C@H](O)[C@@H]2O)cc1	·	·	·	·	-1	·
C[C@H]1CN([C@@H](C)CO)C(=O)c2c(c3ccccc3n2C)-c2ccccc2CO[C@H]1CN(C)C(=O)Nc1cccc(F)c1	·	·	·	·	-3	·
Cc1cccc(-n2c(C)cc(/C=N/NC(=O)c3ccc(CN4CCOCC4)cc3)c2C)c1	0	-2	16	99*	·	7
CN(C)c1ccc(Nc2nc(-c3cccnc3)cs2)cc1	4	-5	12	95*	4	-6
COc1ccc2nc(C)cc(NCCN3CCOCC3)c2c1	-3	0	-4	-28	0	6
CC(=C/c1ccccc1)/C=N/n1c(-c2ccco2)n[nH]c1=S	0	2	13	97*	0	4
COc1cc2c(ccc3cc(OC)c(OC)c(O)c32)cc1O	5	-6	·	99*	0	55
O=C(Nc1ccccc1C(=O)N/N=C/c1ccc(O)cc1)c1ccccc1	1	-3	-15	94*	1	-3
CCOC(=O)c1c(N)sc(C(=O)N2CCCC(C(N)=O)C2)c1C (configuration not stated)	-5	-1	-12	-9	0	-45
CCCN1CCCCC(NC(=O)c2ccc3ccccc3c2)C1=O (configuration not stated)	·	·	·	·	4	·
S=c1[nH]nc(-c2ccco2)n1/N=C/c1ccc(Cl)cc1Cl	-1	0	22	73	-2	53
CCN(CC)CCC(c1ccc(N(C)C)cc1)c1c(OC)cc(OC)c2ccc(=O)oc12 (configuration not stated)	-2	-3	·	99*	-1	2
Cc1ccc(/C=c2\sc3n(c2=O)CN(c2ccc(Br)cc2)CN=3)o1	0	-1	29*	-9	-1	-4
COC(=O)c1cc(S(=O)(=O)NCC2CCN(C(=O)C(=O)c3cc4ccccc4o3)CC2)cs1	·	·	·	·	-7	·
SMILES	Exocytosis inh	MIN6 prolif	PfM18AAP inh	ALR inh	SMARCA2 activ	GASC-1 inh
COc1ccc(Cl)cc1C(=O)Nc1ccncc1	-7	3	-4	-9	-1	4
COC(=O)[C@]12C=CCN1[C@@H](c1ccc(C(F)(F)F)cc1)c1c(c3ccccc3n1S(=O)(=O)c1ccc(C)cc1)C2	·	·	·	·	-6	·
CN(C)c1cccc2c(S(=O)(=O)NCC3CCN(C(=O)C(=O)c4cc5ccccc5o4)CC3)cccc12	·	·	·	·	-7	·
CC(=O)Nc1cc(-c2ccccc2)cn2c(-c3cccc(C(C)=O)c3)cnc12	50	·	·	·	0	·
C#CCNC(=O)C[C@H]1C(=O)N(CCCOC)C2=CCCCC[C@]21C(=O)OC	·	·	·	·	-3	·
COc1cccc(CNC(=O)[C@@H]2CCCN2C(=O)[C@H]2CCCCN2C(=O)c2cccc(Cl)c2)c1	-2	·	·	·	-2	·
CCc1ccc(NC(=O)CSc2nc(=O)n(CCN(C)C)c3c2CCCC3)cc1	-3	-1	·	99*	-1	-18
O=C(CSc1nnc(CSc2nc3ccccc3s2)o1)NC1CCCCC1	-2	-1	0	-8	1	-45
COc1ccc(CCSc2nnc(C3CCCCC3)n2N)cc1	3	-2	-2	96*	-4	-13
O=[N+]([O-])/C=C/c1cn(Cc2ccccc2)c2ccccc12	18	-3	8	·	-2	-2
COC(=O)c1cc(Br)c(=O)n(CCc2ccc(O)cc2)c1	0	0	-4	90*	-1	10
CC(=O)Nc1cccc(/C(C)=N/Nc2nc3ccccc3s2)c1	-4	-1	9	98*	1	-7
CC(C)Cn1c(N)c(C=O)c(=O)n(C)c1=O	-1	1	3	100*	0	13
O=C(CCc1nc(-c2ccccc2F)no1)NCCc1c[nH]c2ccccc12	·	·	·	·	0	·
CC1(C)CC(=O)C2=C(C1)Oc1nc3ccccc3cc1C2C(C#N)C#N (configuration not stated)	0	-3	-5	80*	-1	-2
CCc1onc(C)c1C(=O)Nc1ccc(N2CCOCC2)cc1	5	0	·	·	-3	8
CCC1C/C(=C/c2ccco2)C(=O)/C(=C/c2ccco2)C1 (configuration not stated)	·	·	18	97*	·	-4
CN(C)c1ccnc2sc(C(=O)c3ccc(Br)cc3)c(N)c12	-1	1	-7	-3	0	5
COc1ncc(-c2cc(C(C)=O)c3n(c2=O)CCC3)c(OC)n1	·	·	·	·	-1	·
CCN(CCCNC(=O)CC(C(=O)N1CCc2ccccc21)n1ccnc1)c1cccc(C)c1 (configuration not stated)	-1	-2	-5	99*	-2	5
CC1=CC(C)(C)N(C(=O)CCl)c2ccccc21	-1	-2	-12	-4	0	-38
CCOC(=O)c1c(N2C(=O)Nc3ccccc3N2O)sc2c1CCCCC2	2	-3	3	95*	0	-5
COc1cccc(C(Nc2ccccn2)c2oc(CO)cc(=O)c2O)c1 (configuration not stated)	-1	1	-7	·	2	-13
COc1ccccc1CNC(=O)N1CCC(c2nc3ccc(Cl)cc3[nH]2)CC1	·	·	·	·	-4	·
